Bioassay records: PubChem BioAssay, Sanford-Burnham Center for Chemical Genomics
Rows were chosen to be rich in hits. Some 31% of all compounds tested hit in one or more screens of this group.
CYP2C19 inh: blocks human cytochrome P450 2C19. P33261. CYP2C19 Supersomes, luciferin-H EGE luminescence, 30 min. inhibition, % at 5 µM. actives 21% (n = 96,000). AID 778;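 active = CYP2C19 inhibition above a set limit at 5 µM in the primary screen, cut at about 50% in these data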
Target sequence (P33261 whole entry, looked up): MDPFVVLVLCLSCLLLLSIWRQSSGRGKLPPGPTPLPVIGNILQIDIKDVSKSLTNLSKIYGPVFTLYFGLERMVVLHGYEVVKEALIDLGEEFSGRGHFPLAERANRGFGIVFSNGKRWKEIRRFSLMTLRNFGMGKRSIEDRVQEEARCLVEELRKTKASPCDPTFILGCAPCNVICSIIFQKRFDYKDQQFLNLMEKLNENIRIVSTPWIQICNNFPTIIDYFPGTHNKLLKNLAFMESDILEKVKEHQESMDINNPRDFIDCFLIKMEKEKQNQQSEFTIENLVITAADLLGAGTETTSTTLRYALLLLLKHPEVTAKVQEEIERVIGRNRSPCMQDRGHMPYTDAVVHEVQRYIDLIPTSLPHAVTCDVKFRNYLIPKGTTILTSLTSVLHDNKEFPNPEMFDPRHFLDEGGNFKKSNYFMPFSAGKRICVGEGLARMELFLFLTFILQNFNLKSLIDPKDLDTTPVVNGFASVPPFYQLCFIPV
CYP2C9 inh: blocks human cytochrome P450 2C9 | AID 777 | P11712 | inhibition, % at 5 µM | actives 20% (n = 96,000) | CYP2C9 Supersomes, luciferin-H conversion, luminescence;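 active = blocking of liver enzyme CYP2C9 beyond about 50% at 5 µM, limit read from the data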
CYP2C19 act: cytochrome P450 2C19 (human) activation; P33261; recombinant CYP2C19, luciferin-H EGE luminescence; active compounds read high; 0 = fully inhibited enzyme, 1 = untreated enzyme; activation factor at 5 µM; 96,000 tested, under 10 active; AID 1025;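 active = activation factor of at least 2 at 5 µM in the primary screen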
CYP2C9 act: activators of human CYP2C9 | P11712 | activation factor at 5 µM | recombinant CYP2C9, luciferin-H conversion, luminescence; active compounds read high; factor 1 = untreated enzyme, 0 = blocked | actives 1.4% (n = 96,000);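 active = activation factor of 2 or more for CYP2C9 at a 5 µM dose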
Hits are given with their value; 0 = inactive.

SMILES | CYP2C19 inh | CYP2C9 inh | CYP2C19 act | CYP2C9 act
CO/N=C/c1ccc(Oc2ccc(C)cc2)nc1 | 0 | 0 | 0 | 0
CCOC(=O)CCSc1nc(C)c2ccccc2n1 | 0 | 0 | 0 | 0
COc1ccccc1C(=O)Nc1cccc(NC(C)=O)c1 | 0 | 0 | 0 | 0
O=C(COc1ccc(S(=O)(=O)NC2CCCCC2)cc1Cl)NCc1ccc2c(c1)OCO2 | 94.0 | 98.5 | 0 | 0
CCOC(=O)N1CCN(c2nc(C)cc(C(F)(F)F)n2)CC1 | 66 | 0 | 0 | 0
Cc1cc(C)n2cc(CSc3nnnn3-c3ccccc3)nc2n1 | 0 | 0 | 0 | 0
Cc1nc2c(C(=O)NCc3ccccc3Cl)c[nH]n2c(=O)c1Cl | 0 | 92 | 0 | 0
Nc1ccc2c(c1)C(=O)N(CCCC(=O)O)C2=O | 0 | 0 | 0 | 0
O=C(CCN1C(=O)c2ccccc2C1=O)N(CCO)Cc1ccccc1 | 0 | 0 | 0 | 0
COC(=O)c1ccccc1NC(=O)COC(=O)c1ccc(C)c(NC(=O)c2ccco2)c1 | 57 | 75 | 0 | 0
O=C(COc1ccccc1)Nc1nnc(-c2ccc3c(c2)CCCC3)o1 | 0 | 52 | 0 | 0
CC(C)Cn1c(SCC#N)nc2ccccc2c1=O | 0 | 0 | 0 | 0
COc1cc(OC)cc(C(=O)N2CCN(c3ncccn3)CC2)c1 | 0 | 0 | 0 | 0
CCn1ncc(C2=NOC(C(=O)Nc3cccc(C(C)=O)c3)C2)c1C (stereo not given) | 0 | 0 | 0 | 0
O=C(Oc1ccc2ccccc2c1Br)N1CCCCCC1 | 0 | 0 | 0 | 0
COc1cc2c(cc1OC)C(c1ccc(-c3ccccc3Cl)o1)=NCC2 | 0 | 61.8 | 0 | 0
COC(=O)c1ccc(OC(=O)c2ccco2)cc1 | 0 | 0 | 0 | 0
COc1ccc(/C=C2\SC(c3ccc(C)cc3)=NC2=O)cc1OC | 0 | 0 | 0 | 0
CC(=O)c1ccc(Nc2ncnc3c2oc2ccccc23)cc1 | 0 | 0 | 0 | 0
CC(C)N(Cc1nc(-c2ccccc2)no1)C(=O)C1CCCCC1 | 85 | 81 | 0 | 0
CCOc1ccc(-c2[nH]ncc2Oc2cccc(OC)c2)c(O)c1 | 99.4 | 100.2 | 0 | 0
O=C(/C=C/c1ccccc1)NC(=S)Nc1ccc(N2CCOCC2)cc1 | 0 | 0 | 0 | 0
CCOc1ccc(C(=O)NC(Cc2ccccc2)C(=O)OC)cc1 (stereo not given) | 0 | 0 | 0 | 0
COc1ccc(Cl)cc1S(=O)(=O)N1CCCC1 | 0 | 0 | 0 | 2
CCCCNC(=S)NNC(=O)c1csc2ccccc12 | 62.2 | 0 | 0 | 0
SMILES | CYP2C19 inh | CYP2C9 inh | CYP2C19 act | CYP2C9 act
Cc1cc(C(=O)Cn2nnc3ccccc3c2=O)c(C)n1-c1ccccc1F | 52.4 | 0 | 0 | 0
CC(SCCc1ccccn1)C(=O)O (stereo not given) | 0 | 0 | 0 | 0
CCC1CC2(C)NC(=O)c3c(sc4c3CC(C)(C)OC4)N2C1=O (stereo not given) | 0 | 0 | 0 | 0
CCNC(=O)N1c2ccc(OC)cc2C(C)=CC1(C)C | 0 | 0 | 0 | 0
Cc1cccc(OCCCn2c(=O)sc3ccccc32)c1 | 0 | 0 | 0 | 0
CC(C)n1c(=S)[nH]c2ccccc21 | 0 | 0 | 0 | 3
CN(C)S(=O)(=O)Oc1ccccc1C(=O)Nc1cccc(C(F)(F)F)c1 | 86 | 0 | 0 | 0
CCCc1cc(C(=O)Nc2ccccc2C(=O)OC)no1 | 0 | 0 | 0 | 2.2
CS(=O)(=O)N(CC(=O)N/N=C/c1cc([N+](=O)[O-])ccc1Cl)c1ccccc1 | 0 | 0 | 0 | 0
COc1ccccc1CNC(=O)[C@@H]1CCCN1C(=O)C1CCN(S(=O)(=O)c2ccc(C)cc2)CC1 | 0 | 0 | 0 | 0
Cc1ccc(S(=O)(=O)NCc2cccnc2)s1 | 0 | 0 | 0 | 0
CCOc1ccc(C2Oc3nc(SC)nnc3-c3ccccc3N2C(C)=O)cc1OC (stereo not given) | 0 | 0 | 0 | 0
COc1ccc(Oc2c(-c3ccc(O)cc3O)n[nH]c2C)cc1 | 100.4 | 100.4 | 0 | 0
COc1ccc(C(=O)NN(c2ccccc2)c2ccccc2)cc1 | 0 | 0 | 0 | 0
CC(NC(=O)c1ccc(-c2cc(C(F)(F)F)ccc2Cl)o1)c1ccccc1 (stereo not given) | 0 | 0 | 0 | 0
CCCc1ccc(OCC(=O)O)cc1 | 0 | 0 | 0 | 0
Cc1cc(Cl)ccc1OCCCC(N)=O | 0 | 0 | 0 | 0
COc1ccc(CSCC(=O)N/N=C/c2ccc(OCC(=O)NCc3ccco3)cc2)cc1 | 58 | 70 | 0 | 0
O=C(CCCOc1ccc(Cl)cc1Cl)NCCCO | 0 | 0 | 0 | 0
O=C(NCc1ccc2c(c1)OCO2)c1c(F)c(F)c(F)c(F)c1F | 81 | 0 | 0 | 0
Cc1cc(C(=O)Nc2c(C)n(C)n(-c3ccccc3)c2=O)c2ccccc2n1 | 0 | 0 | 0 | 0
COc1ccccc1N1CCN(C2CCN(C(=O)c3cc(OC)c(OC)c(OC)c3)CC2)CC1 | 0 | 0 | 0 | 0
Cc1cc(C)n(-c2nncn2NC(=O)c2ccc(Cl)cc2O)n1 | 0 | 0 | 0 | 0
CCCCOc1ccccc1NC(=O)CC1Nc2ccccc2NC1=O (stereo not given) | 0 | 64.5 | 0 | 0
Cc1ccc(-c2nc(NC(=O)CSc3nnc(C)s3)ns2)cc1 | 65.0 | 0 | 0 | 0
SMILES | CYP2C19 inh | CYP2C9 inh | CYP2C19 act | CYP2C9 act
CCCCOC(=O)C1=C(C)Nc2ncnn2C1c1cccc(OC)c1 (stereo not given) | 68 | 51 | 0 | 0
CCOC(=O)c1ccc(NC(=O)CSc2nnnn2CCCO)cc1 | 58 | 0 | 0 | 0
Cc1cc(C)n2nc(SCC(=O)c3ccccc3)nc2n1 | 58.9 | 0 | 0 | 0
CC(=O)C1=C(O)C(=O)N(Cc2ccccc2)C1c1ccco1 (stereo not given) | 0 | 0 | 0 | 0
COc1ccccc1NC(=O)C(C)NS(=O)(=O)c1ccc(Cl)cc1 (stereo not given) | 74 | 0 | 0 | 3.4
Cc1oc2cc(O)ccc2c(=O)c1Oc1ccccc1Br | 0 | 0 | 0 | 0
CCOc1ccccc1N1Cc2cc(C)c(C)cc2C1 | 54 | 0 | 0 | 0
O=c1[nH]c(=O)n(CCO)c2nnn(Cc3ccccc3)c12 | 0 | 0 | 0 | 0
COc1cccc(C(c2sc3nc(C)nn3c2O)N2CCc3ccccc3C2)c1 (stereo not given) | 78.1 | 52.7 | 0 | 0
CC(Cc1cccs1)NC(=O)Nc1ccc(F)cc1 (stereo not given) | 87 | 0 | 0 | 0
O=C(Nc1ccc(S(=O)(=O)N2CCCc3ccccc32)cc1)C1CCCO1 (stereo not given) | 59.5 | 65.3 | 0 | 0
CCCn1cnc2cc(NCc3cccc(OC)c3)ccc21 | 59.1 | 0 | 0 | 0
COc1cc(NC2=CC(=O)CC(C)(C)C2)cc(OC)c1 | 0 | 0 | 0 | 0
Cc1ccc(N(C(C)C(=O)N2CCCCC2)S(C)(=O)=O)cc1C (stereo not given) | 81.7 | 0 | 0 | 0
